{"source": "the supplement of paper PMC7411640", "note": "Structures can show the parent of a compound that is named as a salt."}
{"system": "MDA-MB-468", "assay": "phospho-S6 immunofluorescence (DAPI-normalised), per-plate z-score; higher = higher phospho-S6 signal (less pathway suppression)", "settings": "co-treatment: GDC0941 450 nM; 24 h", "description": "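GPCR-targeted compound library (MedChemExpress HY-L006) tested on MDA-MB-468 PTEN-null TNBC cells in 384-well plates at 0.1, 1 or 10 uM, combined with vehicle, GDC0941 450 nM or lapatinib 1 uM, for 24 h. Phospho-S6 (S240/244) immunofluorescence normalised to DAPI and expressed as a per-plate z-score; values are the mean of biological triplicates.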"}
{"smiles": "O=c1ccccn1CC1(O)CCN(Cc2ccccc2)CC1", "note": "(compound 10 µM)", "phospho-S6 immunofluorescence (z-score)": 0.52}
{"smiles": "CCCCc1nc(Cl)c(CO)n1Cc1ccc(-c2ccccc2-c2nnn[nH]2)cc1", "note": "[Losartan (potassium)] (compound 10 µM)", "phospho-S6 immunofluorescence (z-score)": 0.74}
{"smiles": "COc1cc2nc(N3CCN(C(=O)C4COc5ccccc5O4)CC3)nc(N)c2cc1OC", "note": "(configuration not stated) [Doxazosin (mesylate)] (compound 10 µM)", "phospho-S6 immunofluorescence (z-score)": -3.46}
{"smiles": "CC(C)C[C@H](NC(=O)CNC(=O)[C@H](Cc1ccc(O)cc1)NC(=O)[C@H](CO)NC(=O)[C@H](Cc1c[nH]c2ccccc12)NC(=O)[C@H](Cc1cnc[nH]1)NC(=O)[C@@H]1CCC(=O)N1)C(=O)N[C@@H](CCCNC(=N)N)C(=O)N1CCC[C@H]1C(=O)NCC(N)=O", "note": "[Gonadorelin (acetate)] (compound 10 µM)", "phospho-S6 immunofluorescence (z-score)": -0.45}
{"smiles": "Cc1nc(C(=O)N2CCC[C@H]2Cc2nnc(-c3ccccc3)o2)c(-c2ccccc2F)s1", "note": "(compound 10 µM)", "phospho-S6 immunofluorescence (z-score)": 0.95}
{"smiles": "CCCc1nc2c(C)cc(-c3nc4ccccc4n3C)cc2n1Cc1ccc(-c2ccccc2C(=O)O)cc1", "note": "[Telmisartan] (compound 10 µM)", "phospho-S6 immunofluorescence (z-score)": 0.54}
{"smiles": "COc1ccccc1Oc1c(NS(=O)(=O)c2ccc(C)cn2)nc(-c2ccncc2)nc1OC", "note": "[Avosentan] (compound 10 µM)", "phospho-S6 immunofluorescence (z-score)": -0.03}
{"smiles": "COc1cc(/C=C/C(=O)O)ccc1O", "note": "[Ferulic acid (sodium)] (compound 10 µM)", "phospho-S6 immunofluorescence (z-score)": 0.56}
{"smiles": "Cc1ccc(Sc2ccccc2N2CCNCC2)c(C)c1", "note": "[Vortioxetine (hydrobromide)] (compound 10 µM)", "phospho-S6 immunofluorescence (z-score)": -5.79}
{"smiles": "CNc1nc(NCc2ccc(NS(C)(=O)=O)cc2Cl)cc(-c2ccccn2)n1", "note": "(compound 10 µM)", "phospho-S6 immunofluorescence (z-score)": -3.45}
{"smiles": "CC(C)[C@H](NC(=O)[C@H](CCCN=C(N)N)NC(=O)[C@@H](N)CC(=O)O)C(=O)N[C@@H](Cc1ccc(O)cc1)C(=O)N[C@H](C(=O)N[C@@H](Cc1cnc[nH]1)C(=O)N1CCC[C@H]1C(=O)N[C@@H](Cc1ccccc1)C(=O)O)C(C)C", "note": "[Angiotensin II 5-valine] (compound 10 µM)", "phospho-S6 immunofluorescence (z-score)": 1.16}
{"smiles": "O=C(c1ccc(OCCCc2c[nH]cn2)cc1)C1CC1", "note": "[Ciproxifan (maleate)] (compound 10 µM)", "phospho-S6 immunofluorescence (z-score)": -0.58}
{"smiles": "O=C(O)COCCN1CCN(C(c2ccccc2)c2ccc(Cl)cc2)CC1", "note": "(configuration not stated) [Cetirizine (dihydrochloride)] (compound 10 µM)", "phospho-S6 immunofluorescence (z-score)": -0.15}
{"smiles": "COCCc1ccc(OCC(O)CNC(C)C)cc1", "note": "(configuration not stated) [Metoprolol (Succinate)] (compound 10 µM)", "phospho-S6 immunofluorescence (z-score)": 0.44}
{"smiles": "CCCCCCOc1nsnc1C1=CCCN(C)C1", "note": "[Xanomeline (oxalate)] (compound 10 µM)", "phospho-S6 immunofluorescence (z-score)": -0.72}
{"smiles": "COc1cc2nc(N3CCN(C(=O)C4CCCO4)CC3)nc(N)c2cc1OC", "note": "(configuration not stated) [Terazosin (hydrochloride dihydrate)] (compound 10 µM)", "phospho-S6 immunofluorescence (z-score)": 0.82}
{"smiles": "CC(=O)N[C@H](Cc1ccc2ccccc2c1)C(=O)N[C@H](Cc1ccc(Cl)cc1)C(=O)N[C@H](Cc1cccnc1)C(=O)N[C@@H](CO)C(=O)N(C)[C@@H](Cc1ccc(O)cc1)C(=O)N[C@H](CC(N)=O)C(=O)N[C@@H](CC(C)C)C(=O)N[C@@H](CCCCNC(C)C)C(=O)N1CCC[C@H]1C(=O)N[C@H](C)C(N)=O", "note": "[Abarelix] (compound 10 µM)", "phospho-S6 immunofluorescence (z-score)": 0.77}
{"smiles": "CN(C)CCCN1c2ccccc2Sc2ccc(C(F)(F)F)cc21", "note": "[Triflupromazine (hydrochloride)] (compound 10 µM)", "phospho-S6 immunofluorescence (z-score)": -0.42}
{"smiles": "COc1ccc(CCN2CCN(CCCc3ccccc3)CC2)cc1OC", "note": "[SA4503 (dihydrochloride)] (compound 10 µM)", "phospho-S6 immunofluorescence (z-score)": 0.13}
{"smiles": "Cc1cc2c(cc1CC(=O)c1sccc1S(=O)(=O)Nc1onc(C)c1Cl)OCO2", "note": "[Sitaxsentan (sodium)] (compound 10 µM)", "phospho-S6 immunofluorescence (z-score)": 0.35}
{"smiles": "O=C(N[C@@H]1CC[C@@H](c2cccc(F)c2F)CN(CC(F)(F)F)C1=O)N1CCC(n2c(=O)[nH]c3ncccc32)CC1", "note": "(compound 10 µM)", "phospho-S6 immunofluorescence (z-score)": 0.18}
{"smiles": "O=C(c1ccc(F)cc1)N1CCC[C@H](c2nc(-c3ccc(F)cc3)no2)C1", "note": "(compound 10 µM)", "phospho-S6 immunofluorescence (z-score)": -2.64}
{"smiles": "OC[C@H]1O[C@@H](n2cnc3c(N[C@@H]4CCc5ccccc54)ncnc32)[C@H](O)[C@@H]1O", "note": "(compound 10 µM)", "phospho-S6 immunofluorescence (z-score)": 1.19}
{"smiles": "O=C(O[C@@H]1C[C@@H]2C[C@H]3C[C@H](C1)N2CC3=O)c1c[nH]c2ccccc12", "note": "[Dolasetron (Mesylate hydrate)] (compound 10 µM)", "phospho-S6 immunofluorescence (z-score)": 0.52}
{"smiles": "CN1CCN2c3c(cccc31)[C@@H]1CN(CCCC(=O)c3ccc(F)cc3)CC[C@@H]12", "note": "[lumateperone (Tosylate)] (compound 10 µM)", "phospho-S6 immunofluorescence (z-score)": -3.44}
{"smiles": "Cc1c(CC(=O)O)c2cccnc2n1Cc1ccc(S(C)(=O)=O)cc1C(F)(F)F", "note": "[Fevipiprant] (compound 10 µM)", "phospho-S6 immunofluorescence (z-score)": -2.62}
{"smiles": "CC(C(=O)Nc1cc(C#N)ccc1CCCC(=O)O)c1ccc(F)c2ccccc12", "note": "(configuration not stated) (compound 10 µM)", "phospho-S6 immunofluorescence (z-score)": -3.03}
{"smiles": "Fc1ccc(-c2cncc(CN3CCN(c4cccc5c4OCCO5)CC3)c2)cc1", "note": "[Adoprazine] (compound 10 µM)", "phospho-S6 immunofluorescence (z-score)": -2.84}
{"smiles": "CCc1nc2c(C)nc(C)cc2n1-c1ccc(CCNC(=O)NS(=O)(=O)c2ccc(C)cc2)cc1", "note": "[Grapiprant] (compound 10 µM)", "phospho-S6 immunofluorescence (z-score)": -0.05}
{"smiles": "CCc1nn(CCCN2CCN(c3cccc(Cl)c3)CC2)c(=O)n1CCOc1ccccc1", "note": "[Nefazodone (hydrochloride)] (compound 10 µM)", "phospho-S6 immunofluorescence (z-score)": -4.37}
{"smiles": "NC1=NCC2c3ccccc3Cc3ccccc3N12", "note": "(configuration not stated) [Epinastine] (compound 10 µM)", "phospho-S6 immunofluorescence (z-score)": -0.05}
{"smiles": "O=C(NCCCN1CCC2(CC1)OCc1ccccc12)[C@H]1CCCN1Cc1ccccc1", "note": "(compound 10 µM)", "phospho-S6 immunofluorescence (z-score)": -1.61}
{"smiles": "O=C(O)CCCN1CCC(O[C@@H](c2ccc(Cl)cc2)c2ccccn2)CC1", "note": "[Bepotastine (Beslilate)] (compound 10 µM)", "phospho-S6 immunofluorescence (z-score)": -0.72}
{"smiles": "CCCCC[C@H](O)/C=C/[C@H]1[C@H](O)CC(=O)[C@@H]1C/C=C\\CCCC(=O)O", "note": "[Prostaglandin E2] (compound 10 µM)", "phospho-S6 immunofluorescence (z-score)": -0.11}
{"smiles": "O=C(O)Cn1c2c(c3cc(F)ccc31)CN(C(=O)c1cccc3ccccc13)CC2", "note": "[Setipiprant] (compound 10 µM)", "phospho-S6 immunofluorescence (z-score)": 0.42}
{"smiles": "OCCOCCN1CCN(C2=Nc3ccccc3Sc3ccccc32)CC1", "note": "[Quetiapine] (compound 10 µM)", "phospho-S6 immunofluorescence (z-score)": 0.95}
{"smiles": "Oc1cc2c(cc1O)C(c1ccccc1)CNCC2", "note": "(configuration not stated) (compound 10 µM)", "phospho-S6 immunofluorescence (z-score)": 0.77}
